Measured values taken from PubChem BioAssay (NCATS).
Records with an inconclusive call do not appear. Active and inactive are the calls of the source. Unless noted, calls follow the shape of the dose curve; as a rule, active = well fitted curve in the direction sought with a large enough effect; inconclusive = small, poorly fitted or top-dose-only effect, or another doubt; inactive = no such curve, though single readings can be large; an effect the other way counts as inactive or inconclusive.

Columns and labels:
[1] = qHTS profiling for inhibitors of Plasmodium falciparum proliferation (AID 504749);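 also: 0% = DMSO vehicle and full inhibition = artemisinin control; nearly all actives have a fitted effect of over 60% in size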; settings: P. falciparum in erythrocytes, SYBR Green DNA, 72 h; series mostly up to 28.7 µM
Method in brief: (§1)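 SYBR Green fluorescence of parasite DNA, read after lysis and overnight dark incubation, measured growth over 72 h in erythrocyte culture at 0.3% parasitemia and 2.5% hematocrit. Data normalised to DMSO and 0.29 uM artemisinin, with plate-drift correction.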

3D7 = assay: as above; settings: P. falciparum in erythrocytes, SYBR Green DNA, 72 h; series mostly up to 28.7 µM
Method in brief: as §1

7G8 = assay: as above; settings: P. falciparum in erythrocytes, SYBR Green DNA, 72 h; series mostly up to 28.7 µM
Method in brief: as §1

AA1029 = assay: as above; settings: P. falciparum in erythrocytes, SYBR Green DNA, 72 h; series mostly up to 28.7 µM
Method in brief: as §1

AS120 = assay: as above; settings: P. falciparum in erythrocytes, SYBR Green DNA, 72 h; series mostly up to 28.7 µM
Method in brief: as §1

ATS189 = assay: as above; settings: P. falciparum in erythrocytes, SYBR Green DNA, 72 h; series mostly up to 28.7 µM
Method in brief: as §1

ATS95 = assay: as above; settings: P. falciparum in erythrocytes, SYBR Green DNA, 72 h; series mostly up to 28.7 µM
Method in brief: as §1

C2A = assay: as above; settings: P. falciparum in erythrocytes, SYBR Green DNA, 72 h; series mostly up to 28.7 µM
Method in brief: as §1

CP185 = assay: as above; settings: P. falciparum in erythrocytes, SYBR Green DNA, 72 h; series mostly up to 28.7 µM
Method in brief: as §1

CP191 = assay: as above; settings: P. falciparum in erythrocytes, SYBR Green DNA, 72 h; series mostly up to 28.7 µM
Method in brief: as §1

CP192 = assay: as above; settings: P. falciparum in erythrocytes, SYBR Green DNA, 72 h; series mostly up to 28.7 µM
Method in brief: as §1

CP194 = assay: as above; settings: P. falciparum in erythrocytes, SYBR Green DNA, 72 h; series mostly up to 28.7 µM
Method in brief: as §1

CP201 = assay: as above; settings: P. falciparum in erythrocytes, SYBR Green DNA, 72 h; series mostly up to 28.7 µM
Method in brief: as §1

CP203 = assay: as above; settings: P. falciparum in erythrocytes, SYBR Green DNA, 72 h; series mostly up to 28.7 µM
Method in brief: as §1

CP211 = assay: as above; settings: P. falciparum in erythrocytes, SYBR Green DNA, 72 h; series mostly up to 28.7 µM
Method in brief: as §1

CP215 = assay: as above; settings: P. falciparum in erythrocytes, SYBR Green DNA, 72 h; series mostly up to 28.7 µM
Method in brief: as §1

CP217 = assay: as above; settings: P. falciparum in erythrocytes, SYBR Green DNA, 72 h; series mostly up to 28.7 µM
Method in brief: as §1

[2] = qHTS drug screen for cell cycle checkpoint inhibitors in PARPi-resistant BRCA-mutant ovarian cancer cell lines. (AID 1963452; calls by dose curve); settings: PEO1/OlaR viability, CellTiter-Glo luminescence, 96 h, stronger effect = lower value
Method in brief: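 PEO1, PEO4 and PEO1/OlaR ovarian cancer cells, 600 per well, exposed 96 h at 37C to a dilution series. Viability read by CellTiter-Glo luminescence, normalized to DMSO and empty wells; activity summarized as Z-AUC.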

[3] = Dual reporter qHTS for antagonist of Pregnane X Receptor (hPXR) against the NCATS DSHEA and TCM libraries: Fluorescence Readout (AID 1920061); also: 0% is about no effect
Method in brief: (§2)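 Rifampicin-stimulated (2 uM final) hPXR-luciferase HepG2 cells were treated for 24 h with DSNP/TCM substances. Viability came from CellTiter-Fluor fluorescence, reporter activity from ONE-Glo luminescence.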

[4] = biological target: Nuclear receptor subfamily 1 group I member 2 (Homo sapiens) (UniProt O75469); assay: Dual reporter qHTS for antagonist of Pregnane X Receptor (hPXR) against the NCATS DSHEA and TCM libraries: Luminescence Readout (AID 1920060); also: 0% is about no effect
Method in brief: as §2

[5] = measured here: PEO1 parental Z-AUC

Nuclear receptor subfamily 1 group I member 2 (Homo sapiens), sequence (O75469 whole entry, looked up): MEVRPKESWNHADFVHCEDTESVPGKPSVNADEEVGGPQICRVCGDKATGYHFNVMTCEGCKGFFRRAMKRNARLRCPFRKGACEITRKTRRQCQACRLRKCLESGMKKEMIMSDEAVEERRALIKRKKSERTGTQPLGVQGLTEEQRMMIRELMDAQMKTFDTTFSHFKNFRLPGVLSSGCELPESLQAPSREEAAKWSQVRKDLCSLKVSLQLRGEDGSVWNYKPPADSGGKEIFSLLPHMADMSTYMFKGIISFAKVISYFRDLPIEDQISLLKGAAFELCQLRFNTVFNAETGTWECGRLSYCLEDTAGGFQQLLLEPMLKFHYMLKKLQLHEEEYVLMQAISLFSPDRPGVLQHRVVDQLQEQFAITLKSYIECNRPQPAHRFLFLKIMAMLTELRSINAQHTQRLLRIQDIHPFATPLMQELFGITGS

In the case of `CCOC(=O)C(CCc1ccccc1)NC(C)C(=O)N1Cc2ccccc2CC1C(=O)O` (configuration not stated), the outcome [1] is reported as “inactive”, the outcome (3D7) is reported as “inactive” and the outcome (7G8) is reported as “inactive”. For the same compound, the outcome (AA1029) was “inactive”, the outcome (AS120) was “inactive” and the outcome (ATS189) was “inactive”. For the same compound, the outcome (ATS95) was “inactive”, the outcome (C2A) was “inactive” and the outcome (CP185) was “inactive”. The outcome (CP191) was “inactive”, the outcome (CP192) was “inactive” and the outcome (CP194) was “inactive”. The outcome (CP201) was “inactive”, the outcome (CP203) was “inactive” and the outcome (CP211) was “inactive”. For the same compound, the outcome (CP215) was “inactive” and the outcome (CP217) was “inactive”.

For `Cc1ncc(Cl)cc1NCc1ccc(C(=O)NC(CC2CCCC2)C(=O)NC2CC2)s1` (configuration not stated), the Z-AUC [2] was -0.347 (inactive), the Z-AUC [2, 5] was -0.204 and the Z-AUC ([2]; measured here: PEO4 Z-AUC) was 0.18.

For `CCc1cccc2c3c([nH]c12)[C@@](CC)(CC(=O)O)OCC3`, the outcome [1] was “inactive”, the outcome (3D7) was “inactive” and the outcome (7G8) was “inactive”. For the same compound, the outcome (AA1029) was “inactive”, the outcome (AS120) was “inactive” and the outcome (ATS95) was “inactive”. The outcome (C2A) was “inactive”, the outcome (CP185) was “inactive” and the outcome (CP191) was “inactive”. For the same compound, the outcome (CP192) was “inactive”, the outcome (CP194) was “inactive” and the outcome (CP201) was “inactive”. For the same compound, the outcome (CP203) was “inactive”, the outcome (CP211) was “inactive” and the outcome (CP215) was “inactive”. The outcome (CP217) was “inactive”.

With `Cc1noc2c1-c1ccccc1C(c1ccc(Cl)cc1)=N[C@H]2CC(N)=O` the Z-AUC [2] was -0.193 (inactive), the Z-AUC [2, 5] was -0.00939 and the Z-AUC ([2]; measured here: PEO4 Z-AUC) was -0.463.

With `CNc1nc(C)nc(N[C@H]2CCC[C@@H](C(=O)NCc3ccc(C#N)cc3C(F)(F)F)C2)n1` the Z-AUC [2] was -0.0725 (inactive), the Z-AUC [2, 5] was 0.695 and the Z-AUC ([2]; measured here: PEO4 Z-AUC) was 1.22.

With `Cc1c(F)cc(C(=O)NC2CC2)cc1-c1ccc(C(=O)NCC(C)(C)C)cn1` the Z-AUC [2] was 0.819 (inactive), the Z-AUC [2, 5] was 0.354 and the Z-AUC ([2]; measured here: PEO4 Z-AUC) was 0.681.

In the case of `COc1ccc2[nH]c(S(=O)Cc3ncc(C)c(OC)c3C)nc2c1` (configuration not stated), the Z-AUC [2] is reported as 0.929 (inactive), the Z-AUC [2, 5] is reported as 1.11 and the Z-AUC ([2]; measured here: PEO4 Z-AUC) is reported as 1.24.

In the case of `Cc1nc(-c2cccnc2)sc1C(=O)Nc1ccccc1-c1cn2c(CN3CCOCC3)csc2n1`, the Z-AUC [2] is reported as 0.405 (inactive), the Z-AUC [2, 5] is reported as -0.0743 and the Z-AUC ([2]; measured here: PEO4 Z-AUC) is reported as 0.19.

In the case of `O=C(/C=C/C=C/c1ccc2c(c1)OCO2)N1CCCCC1`, the Z-AUC [2] is reported as 1.54 (inactive), the Z-AUC [2, 5] is reported as 1.2 and the Z-AUC ([2]; measured here: PEO4 Z-AUC) is reported as 2.18.

For `Cc1ncc(NC(=O)c2ccc(CN3CCN(C)CC3)c(C(F)(F)F)c2)cc1Nc1nccc(-c2cccnc2)n1`, the Z-AUC [2] was 0.889 (inactive), the Z-AUC [2, 5] was -0.0515 and the Z-AUC ([2]; measured here: PEO4 Z-AUC) was -0.0456.

For `Nc1ncnc2c1C(=O)N(c1ccc(C3CCC(CC(=O)O)CC3)cc1)CCO2` (configuration not stated), the Z-AUC [2] was 0.276 (inactive), the Z-AUC [2, 5] was 0.0726 and the Z-AUC ([2]; measured here: PEO4 Z-AUC) was 0.138.

With `N#Cc1ccc(C2CCCc3cncn32)cc1` (configuration not stated) the Z-AUC [2] was 0.659 (inactive), the Z-AUC [2, 5] was 0.67 and the Z-AUC ([2]; measured here: PEO4 Z-AUC) was 0.567.

With `COCCCc1sc(-c2ccccc2)nc1C(=O)Nc1ccccc1-c1nc2cc(CN3CCCC3)cnc2s1` the Z-AUC [2] was 0.0751 (inactive), the Z-AUC [2, 5] was -0.146 and the Z-AUC ([2]; measured here: PEO4 Z-AUC) was 0.43.

With `CC(C)[C@](O)(c1ccc2cc(OC(F)F)c(OC(F)F)cc2c1)c1cn[nH]n1` the Z-AUC [2] was -0.262 (inactive), the Z-AUC [2, 5] was -0.434 and the Z-AUC ([2]; measured here: PEO4 Z-AUC) was -0.604.

In the case of `O=C(COCC(=O)N1CCN(C(c2ccccc2)c2ccccc2)CC1)Nc1ccc(Cl)cc1C(=O)O`, the Z-AUC [2] is reported as 1.8 (inactive), the Z-AUC [2, 5] is reported as 1.44 and the Z-AUC ([2]; measured here: PEO4 Z-AUC) is reported as 1.34.

With `O=C1NC(=O)/C(=C/c2cccc(C(F)(F)F)c2)S1` the Z-AUC [2] was 0.536 (inactive), the Z-AUC [2, 5] was 0.151 and the Z-AUC ([2]; measured here: PEO4 Z-AUC) was 0.0196.

In the case of `Nc1ncnc2c1c(COc1cccc(Cl)c1)nn2C1CCOCC1`, the Z-AUC [2] is reported as -1.18 (inactive), the Z-AUC [2, 5] is reported as -0.772 and the Z-AUC ([2]; measured here: PEO4 Z-AUC) is reported as -0.767.

For `CC(C)N(CCCNC(=O)Nc1ccc(C(C)(C)C)cc1)C[C@H]1O[C@@H](n2ccc3c(N)ncnc32)[C@H](O)[C@@H]1O`, the Z-AUC [2] was -0.352 (inactive), the Z-AUC [2, 5] was -0.286 and the Z-AUC ([2]; measured here: PEO4 Z-AUC) was -0.377.

With `COc1cccc2c1c(O)c(C(=O)N(C)c1ccc(C(F)(F)F)cc1)c(=O)n2C` the Z-AUC [2] was 0.835 (inactive), the Z-AUC [2, 5] was 0.409 and the Z-AUC ([2]; measured here: PEO4 Z-AUC) was 0.643.

In the case of `Cc1cccc(-c2nn3c(c2-c2ccnc4ccc(C(N)=O)cc24)CCC3)n1`, the Z-AUC [2] is reported as 1.11 (inactive), the Z-AUC [2, 5] is reported as 0.368 and the Z-AUC ([2]; measured here: PEO4 Z-AUC) is reported as 0.508.

For `N#CN1CCC[C@@H](n2nc(-c3ccc(Oc4ccc(F)cc4F)cc3)c(C(N)=O)c2N)C1`, the Z-AUC [2] was -0.296 (inactive), the Z-AUC [2, 5] was 0.0658 and the Z-AUC ([2]; measured here: PEO4 Z-AUC) was 0.537.

With `CCC(CC)CC1(C(=O)Nc2ccccc2SC(=O)C(C)C)CCCCC1` the Z-AUC [2] was -0.732 (inactive), the Z-AUC [2, 5] was -0.887 and the Z-AUC ([2]; measured here: PEO4 Z-AUC) was -0.923.

In the case of `C[C@@H]1O[C@@H](O[C@@H]2\C=C/C=C\C=C/C=C\C[C@H](C)OC(=O)/C=C\[C@H]3O[C@@H]3C[C@H](O)C[C@]3(O)C[C@@H](O)[C@@H](C(=O)O)[C@H](C2)O3)[C@H](O)[C@H](N)[C@@H]1O`, the Z-AUC [2] is reported as 1.98 (inactive), the Z-AUC [2, 5] is reported as 1.57 and the Z-AUC ([2]; measured here: PEO4 Z-AUC) is reported as 1.97.

With `C=C1C[C@@]2(O)O[C@@]3(C[C@H]2C(C)C)[C@@H](C)CC[C@@H]13` the Z-AUC [2] was -0.318 (inactive), the Z-AUC [2, 5] was -0.38 and the Z-AUC ([2]; measured here: PEO4 Z-AUC) was -0.147.

With `O=C(OCC1=C[C@@H](O)[C@@H]2C=CO[C@@H](O[C@@H]3O[C@H](CO)[C@@H](O)[C@H](O)[C@H]3O)[C@H]12)c1ccc(O)cc1` the outcome [3] was “inactive”.

In the case of `CCCCOc1nc(N)c2c(n1)N(Cc1cccc(CN3CCCC3)c1)CC(=O)N2`, the Z-AUC [2] is reported as -0.393 (inactive), the Z-AUC [2, 5] is reported as -0.969 and the Z-AUC ([2]; measured here: PEO4 Z-AUC) is reported as -0.664.

In the case of `O=C(O)CC1CCC(c2ccc(-c3ccc(Nc4ccc(C(F)(F)F)nc4)cn3)cc2)CC1` (configuration not stated), the Z-AUC [2] is reported as -0.639 (inactive), the Z-AUC [2, 5] is reported as -0.457 and the Z-AUC ([2]; measured here: PEO4 Z-AUC) is reported as -0.671.

With `Cn1cc(-c2c[nH]c3ncnc(N4CCOCC4)c23)cn1` the Z-AUC [2] was 1.31 (inactive), the Z-AUC [2, 5] was 1.65 and the Z-AUC ([2]; measured here: PEO4 Z-AUC) was 1.56.

In the case of `N#Cc1cccc(-c2c[nH]c3ncnc(N4CCOCC4)c23)c1`, the Z-AUC [2] is reported as 0.0885 (inactive), the Z-AUC [2, 5] is reported as 0.762 and the Z-AUC ([2]; measured here: PEO4 Z-AUC) is reported as 0.859.

In the case of `Cc1ccccc1-n1nc(-c2c(-c3ccc(F)cc3)nn3c2NC[C@@H](CO)C3)ccc1=O`, the Z-AUC [2] is reported as 0.0215 (inactive), the Z-AUC [2, 5] is reported as 0.2 and the Z-AUC ([2]; measured here: PEO4 Z-AUC) is reported as 0.209.

For `CC(=O)O[C@@H]1C[C@@H](C)[C@](O)(CCC2=CC(=O)OC2)[C@@]2(C)CCCC(C)(C)C12` (some centres not stated), the outcome [4] was “inactive” and the outcome [3] was “inactive”.
